Laboratory results taken from the supplement of paper PMC10670038.
Counter-ions that a name gives are not always drawn. ± gives the standard deviation of the averaged measurements. Over roughly 2,000 compounds, “relative cell viability vs DMSO, compound + 0.2 uM CuET” has its median near 1; the lowest 2% begin near 0.25. The sample holds the lowest values, similar compounds and a random draw of the others, so the mix is not that of the screen.

tested on: TE10; assay: relative cell viability vs DMSO, compound + 0.2 uM CuET (fraction); TE10 is an esophageal squamous carcinoma line; higher = less cytotoxic; settings: 2 µM; co-treatment: CuET (bis(diethyldithiocarbamate)copper) 0.2 uM; 48 h
Description: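 TE10 ESCC cells (1,000/well, 384-well plates) were treated with Selleck bioactive library compounds at 2 uM combined with 0.2 uM CuET (copper diethyldithiocarbamate) for 48 h. Viability was read by CellTiter-Glo and expressed relative to DMSO wells. Two technical replicates (A, B).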

SMILES	relative cell viability
CC(NC(=O)Cc1cc(F)cc(F)c1)C(=O)NC(C(=O)OC(C)(C)C)c1ccccc1 (configuration not stated)	1.23 ± 0.04
CN(CCOc1ccc(CC2SC(=O)NC2=O)cc1)c1ccccn1 (configuration not stated) [Rosiglitazone maleate]	1.12 ± 0.081
CN(CCOc1ccc(CC2SC(=O)NC2=O)cc1)c1ccccn1 (configuration not stated) [Rosiglitazone]	1.04 ± 0.052
CN(CCOc1ccc(CC2SC(=O)NC2=O)cc1)c1ccccn1 (configuration not stated) [Rosiglitazone HCl]	1.06 ± 0.062
COC(=O)C1=C(C#N)NC(C)=C(C(=O)OC(C)C)C1c1cccc([N+](=O)[O-])c1 (configuration not stated) [Nilvadipine]	1.11 ± 0.1
O=C(Nc1cccc2cccnc12)c1ccc(N2C(=O)C3C4C=CC(C4)C3C2=O)cc1 (stereo not drawn) [IWR-1-endo]	0.994 ± 0.1
NC(=O)N/N=C/c1ccc([N+](=O)[O-])o1 [Nitrofural]	1.3 ± 0.033
Cc1ccc(S(=O)(=O)c2ccc([N+](=O)[O-])o2)cc1	0.175 ± 0.0036
Nc1ccc(S(=O)(=O)Nc2ncccn2)cc1 [Sulfadiazine]	1.03 ± 0.045
CNS(=O)(=O)CCc1ccc2[nH]cc(C3CCN(C)CC3)c2c1 [Naratriptan]	1.2 ± 0.1
CCN(CCO)CCCOc1ccc2c(Nc3cc(CC(=O)Nc4cccc(F)c4)[nH]n3)ncnc2c1 [Barasertib (AZD1152-HQPA)]	1.25 ± 0.26
CC(C)C[C@@H](C=O)NC(=O)[C@H](CC(C)C)NC(=O)[C@H](CC(C)C)NC(=O)OCc1ccccc1	0.223 ± 0.006
CC(NC(=O)C(Cc1ccccc1)NC(=O)OCc1ccccc1)C(=O)CF (configuration not stated)	1.14 ± 0.028
CCCC[C@@H](C=O)NC(=O)[C@H](CC(C)C)NC(=O)OCc1ccccc1 [Calpeptin]	1.12 ± 0.036
C[C@]12CCC(=O)C=C1[C@@H]1C[C@@H]1[C@H]1[C@@H]3[C@@H]4C[C@@H]4[C@@]4(CCC(=O)O4)[C@@]3(C)CC[C@@H]12 [Drospirenone]	0.77 ± 0.4
CC(=O)NC(Cc1ccc(O)cc1)C(=O)NC(CCCN=C(N)N)C(=O)NC(Cc1ccccc1)C(N)=O (configuration not stated)	0.977 ± 0.19
CC(C)C[C@H](NC(=O)[C@H](Cc1ccccc1)NC(=O)c1cnccn1)B(O)O [Bortezomib (PS-341)]	0.348 ± 0.058
COC[C@H](NC(=O)c1cnc(C)s1)C(=O)N[C@@H](COC)C(=O)N[C@@H](Cc1ccccc1)C(=O)[C@@]1(C)CO1 [Oprozomib (ONX 0912)]	0.182 ± 0.0023
COc1ccc(C[C@H](NC(=O)[C@H](C)NC(=O)CN2CCOCC2)C(=O)N[C@@H](Cc2ccccc2)C(=O)[C@@]2(C)CO2)cc1	0.198 ± 0.0095
CC(C)C[C@H](NC(=O)[C@H](CCc1ccccc1)NC(=O)CN1CCOCC1)C(=O)N[C@@H](Cc1ccccc1)C(=O)N[C@@H](CC(C)C)C(=O)[C@@]1(C)CO1 [Carfilzomib (PR-171)]	0.198 ± 0.019
COC(=O)[C@H](Cc1ccccc1)NC(=O)[C@@H](N)CC(=O)O [Aspartame]	1.09 ± 0.034
CC(C)c1nc(CN(C)C(=O)N[C@@H](CCN2CCOCC2)C(=O)N[C@H](CC[C@H](Cc2ccccc2)NC(=O)OCc2cncs2)Cc2ccccc2)cs1 [Cobicistat (GS-9350)]	0.957 ± 0.025
O=C(Cc1ccc(-c2ccc(OCCN3CCOCC3)cc2)cn1)NCc1ccccc1	0.827 ± 0.037

SMILES	relative cell viability
CC(C)CC(CC(=O)NO)C(=O)N[C@@H](Cc1ccc2ccccc2c1)C(=O)N[C@@H](C)C(=O)NCCN (some centres not stated)	1.19 ± 0.051
Cc1c(-c2ccnn2C)cc(C(=O)NCc2ccc(S(C)(=O)=O)cn2)c(=O)n1-c1cccc(C(F)(F)F)c1 [Alvelestat (AZD9668)]	0.993 ± 0.044
CC(C)(C)c1cnc(CSc2cnc(NC(=O)C3CCNCC3)s2)o1	0.963 ± 0.093
COc1c2ccoc2cc2oc(=O)ccc12 [Bergapten]	1.12 ± 0.038
CCC(=O)O[C@]1(C(=O)SCF)[C@H](C)C[C@H]2[C@@H]3C[C@H](F)C4=CC(=O)C=C[C@]4(C)[C@@]3(F)[C@@H](O)C[C@@]21C [Fluticasone propionate]	1.02 ± 0.043
Oc1c(Br)cc(Br)c2cccnc12 [Broxyquinoline]	0.689 ± 0.033
O=S(=O)(O)c1cc(O)ccc1O [Ethamsylate]	1.08 ± 0.096
C=CCc1ccc(O)c(-c2cc(CC=C)ccc2O)c1 [Magnolol]	1.02 ± 0.057
O=S(=O)(O)CCS [Mesna]	1.08 ± 0.024
CN1CCN(Cc2ccc(NC(=O)Cc3ccc(Oc4cc(NC(=O)C5CC5)ncn4)cc3)cc2C(F)(F)F)CC1	0.9884 ± 0.0017
CCS(=O)(=O)Nc1ccc2[nH]c(O)c(C(=Nc3ccc(CN4CCCCC4)cc3)c3ccccc3)c2c1 [Hesperadin]	0.5395 ± 0.0028
CCOC(=O)C1=C(N)Oc2ccc(Cl)cc2C1C(C#N)C(=O)OCC (configuration not stated)	0.663 ± 0.023
CN[C@@H](C)C(=O)N[C@H](C(=O)N1CCC[C@H]1C(=O)N[C@H](C(=O)NCCCCCCNC(=O)[C@@H](NC(=O)[C@@H]1CCCN1C(=O)[C@@H](NC(=O)[C@H](C)NC)C1CCCCC1)C(c1ccccc1)c1ccccc1)C(c1ccccc1)c1ccccc1)C1CCCCC1	0.437 ± 0.011
CC(C)(C)c1[nH]cnc1/C=c1\[nH]c(=O)/c(=C/c2ccccc2)[nH]c1=O [Plinabulin (NPI-2358)]	0.753 ± 0.058
COCCOc1nc(-c2ccc(Cl)c(Cl)c2)n(-c2ccc(NC(=O)CCl)cc2)n1 [MI-2 (MALT1 inhibitor)]	0.115 ± 0.0096
NCC(=O)Nc1ccc(-n2nc(C(F)(F)F)cc2-c2ccc3c(ccc4ccccc43)c2)cc1	0.649 ± 0.017
COc1nc(-c2ccc3c(c2)OCO3)n(-c2ccc(NC(=O)CSc3ccccc3)cc2)n1 [SecinH3]	1.25 ± 0.17
CN(C)c1cc(NC(=O)CNC(C)(C)C)c(O)c2c1CC1CC3C(N(C)C)C(=O)C(C(N)=O)=C(O)C3(O)C(=O)C1=C2O (configuration not stated) [Tigecycline]	0.994 ± 0.068
O=Nc1c(-c2c(O)[nH]c3cc(Br)ccc23)[nH]c2ccccc12	1.083 ± 0.0023
C[N+]1(C)[C@@H]2C[C@@H](OC(=O)C(O)(c3cccs3)c3cccs3)C[C@H]1[C@@H]1O[C@@H]12 [Tiotropium Bromide hydrate]	0.962 ± 0.027
C=C1CC2(O)OC3(CC2C(C)C)C(C)CCC13 (configuration not stated) [Curcumol]	0.838 ± 0.028
CC(C)[C@H](C(=O)Nc1ccc(C(=O)NO)cc1)c1ccccc1	0.178 ± 0.0071
CCCCN(Cc1ccc(C(=O)NO)cc1)C(=O)Nc1ccccc1 [Nexturastat A]	0.837 ± 0.056

SMILES	relative cell viability
CC(=O)Nc1ccc(C(=O)Nc2ccccc2N)cc1 [CI994 (Tacedinaline)]	1.23 ± 0.26
Cc1c(C(=O)NN2CCCCC2)nn(-c2ccc(Cl)cc2Cl)c1-c1ccc(Cl)cc1 [Rimonabant]	0.716 ± 0.15
NC1=N[C@@]2(c3cc(NC(=O)c4ccc(F)cn4)ccc3F)COC[C@H]2CS1	0.948 ± 0.07
O=C(O)C(Cc1ccccc1[N+](=O)[O-])=NNc1nc(-c2ccc(Cl)c(Cl)c2)cs1	1.04 ± 0.16
COc1cc(-c2ncn(/C=C\C(=O)OC(C)C)n2)cc(C(F)(F)F)c1	0.25 ± 0.0078
O=C(/C=C/n1cnc(-c2cc(C(F)(F)F)cc(C(F)(F)F)c2)n1)N1CC(F)(F)C1	0.355 ± 0.025
O=C(/C=C\n1cnc(-c2cc(C(F)(F)F)cc(C(F)(F)F)c2)n1)NNc1cnccn1	0.29 ± 0.015
C=CS(=O)(=O)NC1CCN(C(=O)CNc2cc(I)c(Cl)cc2OC)CC1 [K-Ras(G12C) inhibitor 9]	0.699 ± 0.08
O=C(NOCC1CC1)c1ccc(F)c(F)c1Nc1ccc(I)cc1Cl	0.64 ± 0.17
Cc1cccc(-c2[nH]ncc2-c2ccc3ncccc3n2)n1	1.04 ± 0.0027
O=C(CCCCCCNC(=O)c1cnc(N(c2ccccc2)c2ccccc2)nc1)NO [Rocilinostat (ACY-1215)]	0.8907 ± 0.0072
CC(C)(C)OC(=O)Nc1ccc(-c2cc(C(=O)NCCCCCCC(=O)NO)no2)cc1	0.244 ± 0.003
CN(C)c1ccc(C(=O)NCCCCCCC(=O)NO)cc1	0.322 ± 0.042
C[C@@H]1COC(Nc2ccc3ncnc(Nc4ccc(OCc5nccs5)c(Cl)c4)c3c2)=N1 [Varlitinib]	1.04 ± 0.086
S=C=Nc1cccc(NC(=S)NCCCCNC(=S)Nc2cccc(N=C=S)c2)c1	1.2 ± 0.15
C=CCn1c(=O)c2cnc(Nc3ccc(N4CCN(C)CC4)cc3)nc2n1-c1cccc(C(C)(C)O)n1	0.559 ± 0.038
CCn1c(=O)c(-c2ccc(-c3cncs3)cc2Cl)cc2cnc(Nc3ccc(N4CCN(C)CC4)cc3)nc21	0.183 ± 0.025
C=CC(=O)Nc1cccc(Sc2nc(Nc3ccc(N4CCN(C)CC4)cc3)ncc2Cl)c1	0.846 ± 0.02
COc1cc2ncnc(Oc3cccc(NC(=O)Nc4cc(C(C)(C)C(F)(F)F)on4)c3)c2cc1OC	1.1 ± 0.061
COc1cc(OC)c(NC(=O)Nc2cc(C)on2)cc1Cl	1.1 ± 0.05
CCN1C(=CC(C)=O)Sc2ccc(OC)cc21	1.11 ± 0.11
CC(CCC(=O)NCCS(=O)(=O)O)C1CCC2C3C(O)CC4CC(O)CCC4(C)C3CCC12C (configuration not stated) [Sodium Tauroursodeoxycholate (TUDC)]	1.24 ± 0.12
O=C1C(Cl)=C(N2CCOCC2)C(=O)N1c1ccc(Cl)c(Cl)c1	1.17 ± 0.026

SMILES	relative cell viability
COc1ccc(/C=C/C(=O)C2(C(=O)/C=C/c3ccc(OC)c(OC)c3)CCCCC2)cc1OC	0.238 ± 0.01
COc1cc(/C=C/C(=O)CC(=O)/C=C/c2ccc(O)c(OC)c2)ccc1O [Curcumin]	0.656 ± 0.023
COc1cc(/C=C/C(=O)O)ccc1O [Ferulic Acid]	1.21 ± 0.12
O=C1c2c(O)cccc2C([C@@H]2O[C@H](CO)[C@@H](O)[C@H](O)[C@H]2O)c2cc(CO)cc(O)c21 (some centres not stated) [Aloin]	1.1 ± 0.12
N#Cc1ccc(COC[C@H]2O[C@@H](n3c(NCc4ccc(Cl)c(Cl)c4)nc4c(N)ncnc43)[C@H](O)[C@@H]2O)cc1	0.939 ± 0.0025
CCOc1ccccc1OC(c1ccccc1)C1CNCCO1 (configuration not stated) [Reboxetine mesylate]	1.2 ± 0.37
c1ccc(Cn2c(-c3ccc(OCC(C4CCNCC4)n4c(-c5ccccc5)nc5ccccc54)cc3)nc3ccccc32)cc1 (configuration not stated) [Deltarasin]	0.9797 ± 0.0069
CC1(C)C=C(CN2C/C(=C\c3ccc(F)cc3)C(=O)/C(=C/c3ccc(F)cc3)C2)C(C)(C)N1O	0.216 ± 0.0066
CC(C)(C)Cn1c(N)nc2ccc(-c3[nH]c(C(C)(C)C)nc3-c3ccc(F)cc3)nc21	1.34 ± 0.083
CCOC(=O)C1=C(C)NC(C)=C(C(=O)OCC)C1c1ccccc1/C=C/C(=O)OC(C)(C)C [Lacidipine]	0.785 ± 0.011
COc1ccc(COc2ccc(Cc3cnc(N)nc3N)cc2OC)cc1	1.024 ± 0.0044
Cn1c(=O)cc(N2CCC[C@@H](N)C2)n(Cc2cc(F)ccc2C#N)c1=O [Trelagliptin]	1.17 ± 0.22
CC(C=CC(=O)NO)=CC(C)C(=O)c1ccc(N(C)C)cc1 (configuration not stated) [Trichostatin A (TSA)]	0.177 ± 0.0076
CN(C(Cc1ccc(OS(=O)(=O)c2cccc3cnccc23)cc1)C(=O)N1CCN(c2ccccc2)CC1)S(=O)(=O)c1cccc2cnccc12 (configuration not stated)	0.992 ± 0.046
CC(NC(=O)C(O)c1cc(F)cc(F)c1)C(=O)NC1C(=O)N(C)c2ccccc2-c2ccccc21 (configuration not stated)	1.07 ± 0.058
CC(C)OC(=O)C1=CN(C(=O)c2ccc(F)c(F)c2)CC(C)(C)c2c1[nH]c1ccccc21	1.13 ± 0.041
O=C(NNc1ccccc1)c1ccncc1	1.06 ± 0.18
O=C(/C=C/c1ccc2ccccc2n1)c1ccncc1	0.186 ± 0.037
NNC(=O)c1ccncc1 [Isoniazid]	1.1 ± 0.14
Cn1c(=O)cc(N2CCC[C@@H](N)C2)n(Cc2ccccc2C#N)c1=O [Alogliptin]	1.1 ± 0.21
NCc1c[nH]c(=S)n1[C@@H]1CCc2c(F)cc(F)cc2C1 [(R)-Nepicastat HCl]	1.121 ± 0.0038
CN(C)CCSSCCNC(=O)C1CCN(C(=O)CSc2ccc(Cl)cc2)CC1	1.05 ± 0.11
Cc1cc(N2CCOCC2)cc2[nH]c(-c3c(NCC(O)c4cccc(Cl)c4)cc[nH]c3=O)nc12 (configuration not stated)	0.799 ± 0.15
